Assay outcomes: PubChem, several laboratories
Shown are actives, neighbours in structure and some others; about 28% of the full set was active somewhere.
DAT uptake mod: changed human dopamine transporter uptake under cocaine IC80; B-score at 10 µM; 110,000 compounds, 1.3% hits; Q01959; LLC-PK1 hDAT cells, [14C]-dopamine uptake with cocaine IC80; actives deviate in either direction;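 active = Z score or B-score, a plate-position-corrected score, falls beyond the plate's 99.7% confidence bounds, in either direction; inactive = both scores lie inside the 99.7% bounds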;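 also: scored against the spread of the other compound wells on the same plate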
CYP2C9 activ: activators of human CYP2C9 | P11712 | recombinant CYP2C9, luciferin-H conversion, luminescence; hits give high values; factor 1 = untreated enzyme, 0 = blocked | activation factor at 5 µM | 96,000 compounds, 1.4% hits;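 active = activation factor of 2 or more for CYP2C9 at a 5 µM dose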;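 also: 0 = sulfaphenazole-blocked wells and 1 = vehicle-only wells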
Target sequence (P11712 whole entry, looked up): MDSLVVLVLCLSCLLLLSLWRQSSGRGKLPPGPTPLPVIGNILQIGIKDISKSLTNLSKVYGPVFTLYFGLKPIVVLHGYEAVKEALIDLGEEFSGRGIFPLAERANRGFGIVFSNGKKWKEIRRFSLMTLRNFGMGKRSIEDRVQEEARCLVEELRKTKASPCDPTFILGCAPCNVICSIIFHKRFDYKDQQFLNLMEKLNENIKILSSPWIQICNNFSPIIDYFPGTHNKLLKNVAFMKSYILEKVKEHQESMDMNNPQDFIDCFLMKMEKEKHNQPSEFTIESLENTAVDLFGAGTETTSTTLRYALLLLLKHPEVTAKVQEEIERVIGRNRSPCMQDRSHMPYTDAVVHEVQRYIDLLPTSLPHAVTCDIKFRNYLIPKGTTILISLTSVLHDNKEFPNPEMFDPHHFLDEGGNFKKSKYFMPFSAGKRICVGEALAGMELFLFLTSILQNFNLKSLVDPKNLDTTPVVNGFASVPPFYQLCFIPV
D1 allo mod: D1 dopamine receptor (human) allosteric modulation; P21728; HEK293 D1, CRE-luciferase, dopamine EC30 potentiation; actives deviate in either direction; B-score at 10 µM; 58,000 compounds, 5.9% hits; AID 641;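 active = luminescence count or its row- and column-corrected plate score outside the 99.7% band of the plate's sample wells, on either side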
CYP2C9 inhib: blocks human cytochrome P450 2C9. P11712. CYP2C9 Supersomes, luciferin-H conversion, luminescence. inhibition, % at 5 µM. 96,000 compounds, 20% hits;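 active = blocking of liver enzyme CYP2C9 beyond about 50% at 5 µM, limit read from the data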
CYP2C19 activ: activators of human cytochrome P450 2C19; P33261; recombinant CYP2C19, luciferin-H EGE luminescence; hits give high values; 0 = fully inhibited enzyme, 1 = untreated enzyme; activation factor at 5 µM; 96,000 tested, under 10 active;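 active = activation factor of at least 2 at 5 µM in the primary screen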;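 also: 0 = wells with 2.5 mM tranylcypromine and 1 = vehicle-only wells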
CYP2C19 inh: blocks human cytochrome P450 2C19; 96,000 compounds, 21% hits; P33261; CYP2C19 Supersomes, luciferin-H EGE luminescence, 30 min; inhibition, % at 5 µM;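 active = CYP2C19 inhibition above a set limit at 5 µM in the primary screen, cut at about 50% in these data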;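 also: plate controls were negative control wells for no effect and 2.5 mM tranylcypromine positive control for full effect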
Numbers without * were called inactive; · = no result given.

SMILES | DAT uptake mod | CYP2C9 activ | D1 allo mod | CYP2C9 inhib | CYP2C19 activ | CYP2C19 inh
O=C(Cc1c(C(=O)O)[nH]c2ccccc12)NCCN1CCN(c2ccccc2F)CC1 | -1.1 | 0.9 | · | 8 | 1 | 4
COCC(=O)NC1CCN(C(=O)Nc2ccc(Br)cc2)CC1 | 0.57 | 1.1 | -0.82 | -12 | 1 | -4
CCC(C)NC(=O)c1ccc(CS(=O)(=O)c2ccc(OC)cc2)o1 (configuration not stated) | -0.58 | 0.9 | 0.29 | 9 | 1.1 | -11
C=CCn1c(COc2ccccc2)nnc1SC(C)C(=O)N/N=C/c1cc(Cl)ccc1O (configuration not stated) | 0.19 | 0.5 | · | 50* | 0.6 | 35
Cc1c(C(=O)O)sc(=S)n1CCOc1ccccc1 | -0.17 | 0.9 | -0.55 | 12 | 1 | 2
Clc1ccccc1-c1ccc(CN2CCN(c3ccccc3)CC2)o1 | · | 0.4 | · | 64* | 0.3 | 74*
CNC(=O)NC(=O)CSc1ncc(C(F)(F)F)cc1Cl | 1.1 | 1.2 | -0.15 | -21 | 1 | 1
Cc1c(C(=O)N2CCCc3ccccc32)oc2ccc(S(=O)(=O)N3CCOCC3)cc12 | 1.3 | 0.1 | 0.11 | 85* | 0 | 96*
O=C(CN1CCCCC1)Nc1cccc([N+](=O)[O-])c1 | -0.88 | 1 | · | -4 | 1 | -3
COc1cc(NC(=O)C2CC(c3cccc(OC)c3OC)=NO2)cc(OC)c1OC (configuration not stated) | 1.7 | 1.4 | -0.27 | -37 | 0.4 | 61*
C=CCn1c(C(CCC(C)C)CC(C)(C)O)n[nH]c1=S (configuration not stated) | -0.4 | 0.8 | · | 23 | 0.3 | 73*
CC(C)COP(=O)(c1ccc(N(C)C)cc1)C(O)c1ccccn1 (configuration not stated) | · | 0.8 | 0.14 | 17 | 0.3 | 67*
OCC#CCSc1nnc(-c2ccccc2Br)o1 | -1.1 | 1.2 | 1.5 | -16 | 0.7 | 31
CC(=O)N(CCCN1CCOCC1)Cc1ccncc1 | -1.6 | 0.9 | · | 7 | 0.9 | 8
O=C(c1cc2ccccc2o1)N1CCN(S(=O)(=O)c2cccs2)CC1 | 0.11 | 0.7 | · | 29 | 0.8 | 20
Cc1nnc(NC(=O)CSc2cn(Cc3ccccc3)c3ccccc23)s1 | -1.2 | 1.1 | -1.1 | -9 | 1 | -1
Cn1c(=O)n(CCOc2ccc(Cl)cc2Cl)c2ccccc21 | -0.19 | 0.9 | · | 13 | 0.8 | 18
Cc1ccc2[nH]c3c(N4CCN(Cc5ccccc5)CC4)ncnc3c2c1 | 2.2 | 0.1 | · | 95* | 0.2 | 78*
C=CCN1C=CC(=O)CC1 | 0.16 | · | · | · | · | ·
Cn1ccnc1SCC(=O)c1cccc(Br)c1 | 0.025 | 0.8 | · | 17 | 0.1 | 86*
COc1cc(=O)[nH]c(=O)n1CC(=O)c1ccccc1 | -0.31 | · | -0.049 | · | · | ·
Cc1cc(C)n(C(=O)c2cc3c(s2)CCCC3)n1 | -0.44 | 1 | · | 1 | 1 | 1
O=C(NCc1cccc(C(F)(F)F)c1)C1CC(c2c(Cl)cccc2Cl)=NO1 (configuration not stated) | 1 | 0.6 | · | 43 | 0.2 | 78*
CCOC(=O)CCN(Cc1cccs1)S(=O)(=O)c1ccc(F)cc1 | 1.3 | 0.6 | -0.7 | 36 | 0.2 | 75*
COc1ccc(OC)c(C(=O)CSc2nc3cccnc3n2C)c1 | 0.54 | 0.2 | · | 77* | 0 | 98*
SMILES | DAT uptake mod | CYP2C9 activ | D1 allo mod | CYP2C9 inhib | CYP2C19 activ | CYP2C19 inh
CCCCOC(=O)NC(NCC(O)c1ccccc1)(C(F)(F)F)C(F)(F)F (configuration not stated) | 0.0094 | 0.2 | · | 78* | 0.1 | 91*
COc1ccc(-n2cnc3cc(NCc4ccccn4)ccc32)cc1 | 1.6 | 0.6 | · | 44 | 0.9 | 8
Cc1ccc(N(C(=O)Cn2nnc(-c3ccc(F)cc3)n2)C(CC(C)C)C(=O)NCC2CCCO2)cc1 (configuration not stated) | -0.21 | 0.6 | · | 40 | 0.8 | 23
CCOC(=O)c1c(C)oc2c1c1c(c3ccccc32)OCN(Cc2cccnc2)C1 | 0.04 | 0.5 | 0.37 | 54* | 0.5 | 46
CCCCSC1(SCCCC)N=C(N)C2(C#N)C(c3ccccc3)NC(C)=C(C)C12C#N (configuration not stated) | 0.012 | 0.9 | · | 15 | 0.4 | 57*
Cc1oc2c(C)c(O)ccc2c(=O)c1-c1cnn(-c2ccccc2)c1 | -0.63 | 1 | · | 1 | 0.8 | 18
COc1cccc(OCc2nc3ccccc3c(=O)n2N)c1 | 1.6 | 0.9 | 1 | 12 | 0.7 | 30
CCC(=O)N(CCC(Cc1ccccc1)c1ccc2c(c1)OCO2)Cc1ccccc1F (configuration not stated) | · | 0 | · | 96* | 0 | 96*
COc1ccc(-c2cc(C(=O)Nc3c(C)nn(Cc4ccc(Cl)cc4)c3C)no2)cc1 | 0.017 | 0.5 | · | 50 | 0.5 | 51*
Clc1ccc(C(c2nnnn2C2CCCC2)N2CCSCC2)cc1 (configuration not stated) | 0.1 | 0.2 | · | 79* | 0.4 | 63*
COc1cc(Br)cc2cc(C(=O)N3CCN(c4ccccn4)CC3)c(=O)oc12 | -1 | 0.4 | · | 57* | 0.3 | 74*
Cn1nc(-c2ccc(C(=O)Nc3cccc(Cl)c3)cc2)c2ccccc2c1=O | -1* | 0.6 | · | 40 | 0.5 | 51*
CC(=O)Nc1ccc(-c2nnc(SCc3c(C)cc(C)cc3C)n2C)cc1 | 0.69 | 0.8 | · | 15 | 1 | 2
CCOc1cc(/C=C2/SC(=Nc3ccccc3)N(Cc3cccnc3)C2=O)ccc1OCC#N | 1.1 | 1 | · | -1 | 0.9 | 13
Cc1cc(C)c2cc(CN(CCN3CCCC3)C(=O)Nc3ccc(F)cc3)c(=O)[nH]c2c1 | 0.56 | 0.6 | -3.1* | 40 | 0.7 | 32
Cc1nn(Cc2ccccc2)c(Cl)c1C(=O)OCc1nnc(-c2ccc(Cl)cc2)o1 | 2.6* | 0.4 | 0.3 | 62* | 0.6 | 40
CC(Cc1ccccc1)NC(=O)CSc1nc2nc3c(cc2c(=O)n1-c1ccccc1)COC(C)(C)C3 (configuration not stated) | -0.39 | 0.9 | · | 8 | 1 | 0
Cc1ccc(C2=CC(c3ccccc3)n3ncnc3N2)cc1 (configuration not stated) | 1.3 | · | · | · | · | ·
c1cncc(Nc2nc(-c3ccncc3)cs2)c1 | -0.81 | 0.5 | 1.1 | 52* | 0.5 | 51*
O=C(c1ccco1)N1CCN=C1SCc1cccnc1 | 1.1 | 1.1 | 0.52 | -7 | 0.9 | 12
